Compound activity as filed in PubChem.
HepG2 viability = HepG2 cytotoxicity, counter-screen for TGF-b inhibitors; HepG2 CAGA-GFP viability, ATP luminescence, 18 h; Potency, µM (doses to about 46.1 µM), for inactives: top-dose activity change, negative = cytotoxicity, hits mostly cytotoxic; actives 0.76% (n = 410,000); AID 588856; further: potency means the concentration at half of the fitted maximal effect
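CellTiter-Glo luminescence gave cytotoxicity after 18 hours at 37 degrees C. The cells were HepG2 CAGA-GFP in 1% FBS DMEM, stimulated with 500 pg/mL TGF-beta after compound addition. %Activity was normalised to no-cell wells (complete cell-killing) and DMSO (no toxicity), and curves were fitted and classified.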
ATXN viability = cell viability loss in ATXN counter-screen; actives 0.49% (n = 400,000); S2 cells (HEK-293 line with an ATXN2-luciferase reporter) viability, CellTiter-Fluor protease fluorescence, 24 h; Potency, µM (doses to about 56.7 µM), most hits filed as cytotoxic; further: potency means the concentration at half of the fitted maximal effect; nearly all actives have a fitted effect of over 40% in size
DRD3 antagonist = antagonists of human D3 dopamine receptor; actives 2.5% (n = 360,000); P35462; max response, negative = inhibition, %; D3R cells, DiscoveRx beta-arrestin luminescence, antagonist mode; stronger effect = lower value; in the data active means max response below about -50%; inconclusive means no clear call, values can overlap the other calls; further: on the % scale 0 is the no-effect control and ±100 the full control effect
Target sequence (P35462 whole entry, looked up): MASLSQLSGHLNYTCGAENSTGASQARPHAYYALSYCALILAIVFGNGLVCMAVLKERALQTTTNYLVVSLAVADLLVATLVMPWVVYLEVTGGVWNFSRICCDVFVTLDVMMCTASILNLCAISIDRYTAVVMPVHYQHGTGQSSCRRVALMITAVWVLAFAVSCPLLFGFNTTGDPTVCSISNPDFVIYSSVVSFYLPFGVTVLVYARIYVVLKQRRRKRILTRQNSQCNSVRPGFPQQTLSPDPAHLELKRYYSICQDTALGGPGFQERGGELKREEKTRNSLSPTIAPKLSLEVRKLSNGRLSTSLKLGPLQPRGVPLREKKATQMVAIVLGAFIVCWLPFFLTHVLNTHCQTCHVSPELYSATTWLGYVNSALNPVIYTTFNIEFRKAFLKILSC
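Cells expressing the human receptor were seeded at 1500 cells/well, incubated overnight at 37 degrees C in 5% CO2, then exposed to library compounds with dopamine controls for 90 minutes at 37 degrees C before luminescent detection.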
DRD3 agonist = D3 dopamine receptor (human) agonism | P35462 | D3R DiscoveRx beta-arrestin cells, luminescence, 90 min | max activation, % | actives 0.58% (n = 410,000) | AID 652048; in the data active means max activation above about 30%; further: 0% is about no effect
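Agonist-mode cell screen: cells plated at 1500/well and incubated overnight at 37 °C, then exposed to library compounds for 90 min at 37 °C. Detection reagent was added for 30–60 min at room temperature, and luminescence was read.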
TGFb SMAD3 inh = TGF-b pathway inhibition; HepG2 CAGA-GFP TGF-b/SMAD3 reporter, GFP fluorescence, 18 h; TGF-beta stimulated, 500 pg/mL final; Potency, µM (doses to about 46.1 µM), for the others: at the top dose activity, negative = inhibition, most hits filed as inhibitors; actives 1.2% (n = 410,000); AID 588855; further: potency means the concentration at half of the fitted maximal effect; on the % scale 0 is the no-effect control and ±100 the full control effect; nearly all actives have a fitted effect of over 65% in size
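GFP signal (ex488/em500-530) from TGF-beta-stimulated HEPG2 CAGA-GFP cells, 500 pg/mL final, 18 h at 37 degrees C in DMEM plus 1% FBS, normalized to unstimulated and DMSO-stimulated controls.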
ATXN2 expr inh = ATXN2 expression inhibition; HEK-293 ATXN2-luciferase reporter, luminescence, 24 h; Potency, µM (highest dose often 57 µM), for inactives: at the highest dose activity change, negative = inhibition, actives largely listed as inhibitors; actives 0.72% (n = 360,000); further: potency means the concentration at half of the fitted maximal effect; on the % scale 0 is the no-effect control and ±100 the full control effect; nearly all actives have a fitted effect of over 55% in size
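qHTS (up to 57 uM final) was run with 24 h compound exposure of reporter cells at 37 °C. Each well was multiplexed: SteadyGlo luminescence measured ATXN2-luciferase expression after a fluorogenic Gly-Phe-AFC viability readout (25 uM final).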
Active calls of the source: *; i = inactive; ? = inconclusive; / = no result given. In the library only some 4.7% were active in any assay of this set; here they are far more common. Unless noted, the call rests on the fitted dose curve; in most records, active means well fitted curve in the direction sought with a large enough effect; inconclusive means small, poorly fitted or top-dose-only effect, or another doubt; inactive means no such curve, though single readings can be large; an effect the other way counts as inactive or inconclusive.

SMILES	HepG2 viability	ATXN viability	DRD3 antagonist	DRD3 agonist	TGFb SMAD3 inh	ATXN2 expr inh
O=C(Nc1ccccc1Oc1ccccc1)[C@@H]1O[C@H](CO)[C@H](O)[C@H](O)[C@H]1O	-4%	i	-162*	-33	-9%	13%
C=C(C(=O)c1ccccc1)C(C)C(=C)C(=O)c1ccccc1	7.9µM*	25µM*	?	-3	?	28µM*
Cc1cc(-c2ccnc(-n3ncc(C(=O)NCc4cccnc4)c3C3CC3)n2)c(C)s1	/	i	/	/	/	/
CCn1c2ccccc2c2cc(C3C(C#N)=C(N)Oc4n[nH]c(COC)c43)ccc21 (centres undefined)	4µM*	i	-17	1	10µM*	2.5µM*
COc1cc(=O)n2c(c1C(=O)NCc1ccco1)CCN(C(=O)c1c(F)ccc(F)c1F)CC2	/	i	/	/	/	/
O=C(Cn1nc(-c2ccccc2)c2cnc3ccc(F)cc3c21)NC1CCCC1	0%	?	/	-6	29%	11%
COC(=O)c1cc2ccsc2n1CC(=O)Nc1cc(C)cc(C)c1	-11%	i	-74*	-15	0%	-5%
c1ccc(CN2CCC(Nc3ncnc4sccc34)CC2)cc1	-6%	i	?	-19	14%	/
Cc1ccc(/C(O)=C/C(=O)C(=O)NNC(=O)C(O)(c2ccccc2)c2ccccc2)cc1	-25%	i	-88*	4	?	2%
O=C(NNc1c2ccccc2nc2ccccc12)c1cccc(O)c1	-34%	i	-29	-4	-13%	-13%
Cc1ccc(OC(C)C(=O)N2CCN(CCc3ccccn3)CC2)cc1C (centres undefined)	8%	i	/	-2	-3%	-4%
Cc1ccc(S(=O)(=O)N2CCC(C(=O)NCC3CC3)CC2)cc1	5%	i	0	6	16%	9%
C=CS(=O)(=O)c1sc(Cl)c(N2CCOCC2)c1[N+](=O)[O-]	-28%	?	-72*	-16	-16%	?
COc1cc(/C=N/NC(=O)/C(=C/c2ccccc2)CCO)ccc1O	16%	?	1	-10	-4%	3%
Clc1ccc(CN2CCC(Cc3ccccc3)CC2)cc1	-54%	i	-96*	-12	?	-37%
COc1cc(/C=N/NC(=O)c2ccccn2)ccc1OC(=O)c1ccccc1Br	-35%	i	45	12	-26%	6%
Cc1cc(C)c(C)c(OCCOCCN2CCN(C)CC2)c1	-14%	i	-3	-21	-2%	0%
COc1ccc(C(CCN2CCOCC2)c2c(OC)cc(OC)c3ccc(=O)oc23)cc1 (centres undefined)	-19%	?	-16	-32	?	-15%
O=[N+]([O-])c1cc(/C=N/Nc2nc3ccccc3[nH]2)c(O)cc1O	-11%	i	-65*	-11	?	-20%
c1ccc(Cc2nnc(N3CCCCC3)c3ccccc23)cc1	-2%	i	2	-3	2%	-20%
CCC(C(=O)N1CCN(c2cccc(Cl)c2)CC1)c1ccccc1 (centres undefined)	0%	i	-59*	0	-3%	-13%
COc1ccccc1NC(=O)c1nnn(Cc2ccccc2)c1NC(C)=O	-6%	i	-70*	-6	4%	0%
CC1CCN(CCCNC(=O)c2cc3c(=O)n(C)c4ccccc4c3n2C)CC1	-40%	?	-83*	-16	0%	-11%
CCOc1cccc(/C=C/c2ccc3cccc(O)c3n2)c1OC	-13%	i	-83*	-24	?	6%
CCN(CCO)C(=O)c1cnn(-c2ncc3c(n2)-c2ccccc2CCC3)c1C1CC1	/	i	/	/	/	/
SMILES	HepG2 viability	ATXN viability	DRD3 antagonist	DRD3 agonist	TGFb SMAD3 inh	ATXN2 expr inh
CC(=O)OC(COc1ccccc1)Cn1cnc2cc(C)c(C)cc21 (centres undefined)	-55%	i	-59*	0	?	-21%
Cc1cc(O)c(NC(=S)NC(=O)c2ccc(-c3ccc(Cl)cc3)o2)cc1C	-93%	i	-76*	-32	?	-5%
Cn1c(=O)[nH]c(=O)c2c1nc1n(CCO)c(-c3ccccc3)cn21	2%	i	/	9	3%	11%
c1cc2c(cc1-n1cnnn1)OCO2	-13%	i	4	15	1%	3%
Cc1ccc(NC(=O)N2CCCC(c3ccccc3)C2)cc1 (centres undefined)	-1%	i	13	34*	3%	7%
O=C(Nc1ccc(N2CCN(c3ccc(F)cc3)CC2)c(C(=O)O)c1)c1ccccc1F	-1%	i	/	-3	7%	10%
COc1ccccc1C(NC(=O)C1CCN(CCOc2ccccc2)CC1)c1ccccn1 (centres undefined)	3%	i	-55*	-7	9%	-5%
COc1cccc(-c2ccc(O)c(CNC(c3ccccc3)c3ccc(Cl)cc3)c2)n1 (centres undefined)	/	i	/	/	/	/
CC(C)N1CCN(C(=O)c2cnn(-c3nccc(-c4ccc5c(c4)OCO5)n3)c2-c2ccco2)CC1	/	i	/	/	/	/
Cc1ccc(N2CC(c3nc(-c4ccc(Cl)cc4)no3)CC2=O)cc1F (centres undefined)	5%	i	/	6	9%	7%
O=C(NN=c1c(=O)c2ccccc2c1=O)c1ccccc1	16µM*	i	?	-18	11µM*	-15%
CCCCC(=O)NC(c1ccccc1Cl)c1ccc2cccnc2c1O (centres undefined)	-33%	?	1	7	?	2.8µM*
COc1ccc(CN2CCN(C(=O)c3ccc(-c4ccccc4)cc3)CC2)c(OC)c1OC	9%	i	9	6	-2%	0%
Cc1ccc2cccc(O)c2n1	-118%	/	/	/	?	/
O=C(Nc1nc2ccccc2n1CCN1CCOCC1)c1cccc([N+](=O)[O-])c1	/	/	/	/	/	22µM*
Cc1ccc(N2CCN(CC3CC=CCC3)CC2)cc1 (centres undefined)	-20%	i	-141*	-39	-9%	-9%
CCN1C[C@@H]2[C@@H]3C(=O)N(Cc4ccccc4)C(=O)[C@@H]3[C@](CC)(C1=O)N2C(=O)c1ccc(C(C)(C)C)cc1	-10%	i	1	4	0%	-6%
